The panel holds about 83,000 compounds, 20% with a hit somewhere; the sample as a whole holds those more often.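 Assay: single dose, 48 h. Readout: percent growth (0 = no net growth; negative = cell death). Active: <10.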 Values without a mark were called inactive. Activity calls are given as the source filed them.

Test systems include T-47D breast; BT-549 breast; MDA-MB-435 melanoma; SW-620 colon; MCF7 breast; HCT-116 colon; HCC-2998 colon; KM12 colon; MDA-MB-468 breast.
Common to all, as to assay: NCI-60 one-dose screen, 48 h (100 = growth as untreated, 0 = no growth, -100 = all killed)
Holding throughout (conditions): 10 µM unless noted

Consider `CC(=O)Nc1ccc(S(=O)(=O)Nc2ccc(-c3ccc4c(c3)NC(=O)/C4=C\c3ccc[nH]3)cc2)cc1`, for which the growth was 20.7% with T-47D breast; 42.6% with BT-549 breast; 99.7% in the test with MDA-MB-435 melanoma; 114% in the test with SW-620 colon; 14.4% in the test with MCF7 breast; 87.1% with HCT-116 colon. For the same molecule, the growth in the test on HCC-2998 colon is 96.9%; with KM12 colon it was 51.6%; in the test with MDA-MB-468 breast, -7.1% (active).
`CCCN(CCC)S(=O)(=O)c1ccc(C(=O)O)cc1.CCCN(CCC)S(=O)(=O)c1ccc(C(=O)O)cc1.[Cl][Pt+2][Cl].[NH2-].[NH2-]`: the growth in the test with T-47D breast is 26.3%; in the test with BT-549 breast, -78.8% (active); in the test on MDA-MB-435 melanoma, -54.6% (active); with SW-620 colon it was 20.6%; in the test with MCF7 breast, 8.34% (active); in the test on HCT-116 colon it was 2.04% (active). Besides, the growth is -27.6% (active) in the test with HCC-2998 colon, 17.8% with KM12 colon and -54.3% (active) in the test on MDA-MB-468 breast.
In the case of `COc1ccc(NC(=O)CSc2nnc(-c3ccc(-c4nc5ccccc5[nH]4)cc3)o2)cc1`, the growth in the test with T-47D breast was 78.6%; with BT-549 breast, 27.3%; in the test on MDA-MB-435 melanoma, 20.9%; with SW-620 colon it was 11.4%; in the test on MCF7 breast it was 13.8%; with HCT-116 colon, 2.37% (active). Besides, the growth in the test with HCC-2998 colon is 92.7%; with KM12 colon, 30.5%; in the test on MDA-MB-468 breast it was 86.5%.
Turning to `Cc1ccc(N=Nc2c(N)nn3c(-c4cc5ccccc5oc4=O)ccnc23)cc1`, the growth with T-47D breast is 55.7%; in the test on BT-549 breast, 74.5%; in the test on MDA-MB-435 melanoma, 55.9%; with SW-620 colon, 30.7%; in the test with MCF7 breast, 26.6%; in the test on HCT-116 colon it was 11.1%. Also, the values for the growth in the test with HCC-2998 colon, in the test with KM12 colon and in the test on MDA-MB-468 breast were -21.1% (active), 31.3% and 14.9%, respectively.
Take `CCCSc1nnc(-c2sc3nc4ccccc4n3c2C)o1`: the growth with T-47D breast was 102%; in the test on BT-549 breast, 157%; in the test with MDA-MB-435 melanoma it was 105%; in the test on SW-620 colon it was 108%; in the test on MCF7 breast, 90.3%; in the test on HCT-116 colon, 106%. Also, the values for the growth in the test on HCC-2998 colon, in the test with KM12 colon and with MDA-MB-468 breast were 112%, 101% and 88.9%, respectively.
As for `COc1ccc(NC2=C(I)C(=O)C(C)=C(C)C2=O)cc1`, the growth in the test with T-47D breast was -21.1% (active); in the test with BT-549 breast, 81.4%; in the test on MDA-MB-435 melanoma it was -72.4% (active); with SW-620 colon, 62.1%; in the test on MCF7 breast, -8.31% (active); in the test on HCT-116 colon it was -3.05% (active). In addition, the results for the growth in the test on HCC-2998 colon, in the test on KM12 colon and in the test with MDA-MB-468 breast were 118%, 19.1% and -42.3% (active), respectively.
On to `Cc1ccccc1NC(=O)c1cccc(NC(=O)CCl)c1`, for which the growth in the test with T-47D breast was 74.8%; with BT-549 breast, 39.4%; with MDA-MB-435 melanoma, 72.7%; with SW-620 colon, 41.7%; in the test on MCF7 breast, 19.2%; in the test with HCT-116 colon it was 27.3%. Also, the values for the growth in the test on HCC-2998 colon, with KM12 colon and with MDA-MB-468 breast were 96.1%, 77.3% and -0.88% (active), respectively.
For `Cc1[nH]nc2ccc3nc(-c4cnn(CCO)c4)c4c(c3c12)CCCC4`, the growth with T-47D breast was 34.5%; with BT-549 breast, 46.3%; in the test on MDA-MB-435 melanoma, 18.7%; in the test with SW-620 colon, 29%; in the test with MCF7 breast, 52.6%; in the test on HCT-116 colon it was 33.8%. For the same molecule, the growth in the test with HCC-2998 colon was 45.6%; in the test on KM12 colon, 18.8%; in the test on MDA-MB-468 breast, -0.783% (active).
Regarding `COc1ccc(NC(=O)CSc2nnc(-c3ccc(-c4nc5ccc(Cl)cc5[nH]4)cc3)o2)cc1`, the growth in the test with T-47D breast is 75.9%; in the test on BT-549 breast it was 4.02% (active); in the test with MDA-MB-435 melanoma it was 17.8%; in the test on SW-620 colon, 20.3%; with MCF7 breast it was 42.2%; in the test on HCT-116 colon it was 9.94% (active). In addition, the growth in the test on HCC-2998 colon is 109%; in the test on KM12 colon, 29.6%; in the test with MDA-MB-468 breast, 86.2%.
In the case of `Cc1ccc(C(=O)Nc2cc(-n3ccnc3C)cc(C(F)(F)F)c2)cc1C#Cc1cnc2cccnn12`, the growth with T-47D breast was 0.344% (active); in the test with BT-549 breast it was -22.7% (active); in the test on MDA-MB-435 melanoma, 3.5% (active); in the test with SW-620 colon, 12.6%; in the test with MCF7 breast, 0.633% (active); with HCT-116 colon it was -41.3% (active). The results for the growth in the test on HCC-2998 colon, with KM12 colon and in the test with MDA-MB-468 breast were -48.7% (active), 3.67% (active) and -20.6% (active), respectively.
Take `CN1CCN(C(=O)CCN(C(=O)Oc2cc3c(c4ccccc24)[C@H](CCl)CN3C(=O)c2cc3cc(OCCCN4CCC4)ccc3[nH]2)[C@H]2CCSSC2)CC1`: the growth in the test on T-47D breast is -40.9% (active); in the test with BT-549 breast it was -68.3% (active); in the test with MDA-MB-435 melanoma, -37.1% (active); in the test with SW-620 colon it was -54.2% (active); with MCF7 breast, -67.4% (active); in the test on HCT-116 colon, -42.7% (active). The values for the growth with HCC-2998 colon, in the test with KM12 colon and in the test with MDA-MB-468 breast were -91.2% (active), -63.3% (active) and -82.9% (active), respectively.
`C=CCSc1nnc(-c2ccc(-c3nc4ccccc4[nH]3)cc2)o1`: the growth in the test on T-47D breast was 4.02% (active); with BT-549 breast, 83.5%; in the test with MDA-MB-435 melanoma, 79%; in the test with SW-620 colon it was 101%; in the test with MCF7 breast, 72.6%; in the test with HCT-116 colon it was 74.9%. Besides, the growth is 97.9% in the test with HCC-2998 colon, 82% with KM12 colon and 69.3% with MDA-MB-468 breast.
For the molecule `O=C(CSc1nnc(-c2ccc(-c3nc4ccccc4[nH]3)cc2)o1)Nc1ccc(Br)cc1`, the growth with T-47D breast was 32.8%; in the test with BT-549 breast, 37.1%; with MDA-MB-435 melanoma it was 18.3%; in the test with SW-620 colon it was -47% (active); in the test with MCF7 breast, 9.69% (active); in the test with HCT-116 colon, 10.3%. The growth is 71.2% in the test on HCC-2998 colon, 21.7% in the test on KM12 colon and 67.3% with MDA-MB-468 breast.
`Cn1cc(-c2cc(N)n3nc(-c4c[nH]c5ccccc45)cc3n2)c2ccccc21`: the growth in the test on T-47D breast was -56.6% (active); with BT-549 breast it was -92.5% (active); in the test on MDA-MB-435 melanoma, -80.6% (active); in the test on SW-620 colon, -87.1% (active); in the test with MCF7 breast, -77.3% (active); in the test on HCT-116 colon it was -88% (active). The growth was -77.1% (active) in the test on HCC-2998 colon, -80% (active) with KM12 colon and -79.8% (active) in the test on MDA-MB-468 breast.

Values taken from PubChem BioAssay (NCI).
